# This is part of a sample that, as a whole, favours compounds with a hit. Of some 79,000 tested, about 15% had one in any assay. Unmarked numbers belong to inactive results. The source made the active and inactive calls. Cut-off read from the data, not from the text of the source: active = growth inhibition above about 70%; inactive = the rest.
# Tests used:
# [1] = NCI Yeast Anticancer Drug Screen. Data for the rad52 strain (AID 147);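 note: 0% = growth of vehicle-treated control cultures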; conditions: S. cerevisiae rad52 mutant growth inhibition, active compounds read high
# In short: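 Genetically altered yeast (DNA damage repair defect) treated with compound; inhibition calculated relative to vehicle.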
# [2] = NCI Yeast Anticancer Drug Screen. Data for the wt1 strain (AID 149);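 note: 0% = growth of vehicle-treated wt1 cultures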; conditions: S. cerevisiae wt1 strain (SPY 50644) growth inhibition, active compounds read high
# In short: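 Each compound is tested on wt1 yeast and the loss of growth versus vehicle gives the inhibition value.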
# [3] = NCI Yeast Anticancer Drug Screen. Data for the rad50EPP+ strain (AID 151);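 note: 0% = growth of vehicle-treated control cultures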; conditions: S. cerevisiae rad50 mutant strain, active compounds read high
# In short: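 Strain rad50EPP+; compound exposure; % growth inhibition vs vehicle.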
# [4] = NCI Yeast Anticancer Drug Screen. Data for the rad50 strain (AID 155);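 note: 0% = growth of vehicle-only cultures of the same strain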; conditions: S. cerevisiae rad50 strain growth inhibition, active compounds read high
# In short: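 Vehicle-treated cultures provide the reference for the growth inhibition reported for compound-exposed, repair-deficient yeast.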
# [5] = NCI Yeast Anticancer Drug Screen. Data for the mec2-1 strain (AID 157); conditions: S. cerevisiae mec2-1 strain, active compounds read high
# In short: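 Cells of the genetically defined mec2-1 yeast strain are incubated with test compound. Inhibition of growth is calculated against vehicle-treated controls.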
# [6] = NCI Yeast Anticancer Drug Screen. Data for the rad14 strain (AID 159);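 note: 0% = growth of vehicle-treated control cultures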; conditions: S. cerevisiae rad14 strain growth inhibition, active compounds read high
# In short: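 Inhibition of growth is reported for a repair-deficient yeast mutant following compound treatment, calculated relative to cultures that received vehicle.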
# [7] = NCI Yeast Anticancer Drug Screen. Data for the sgs1 mgt1 strain (AID 161);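 note: 0% = growth of cultures given vehicle only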; conditions: S. cerevisiae sgs1 mgt1 strain, active compounds read high
# In short: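 Read-out: growth inhibition vs vehicle controls. Cells: mutant yeast strain deficient in DNA damage repair.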
# [8] = NCI Yeast Anticancer Drug Screen. Data for the CLN2oe strain (AID 163);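 note: 0% = growth of vehicle-only control cultures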; conditions: S. cerevisiae CLN2oe strain, active compounds read high
# In short: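 Strain altered in cell-cycle control, incubated with compound; growth compared to solvent-treated controls.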
# [9] = NCI Yeast Anticancer Drug Screen. Data for the cln2 rad14 strain (AID 165);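 note: 0% = growth equal to vehicle treated cultures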; conditions: S. cerevisiae cln2 rad14 strain, active compounds read high
# In short: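 The screen exposed genetically defined yeast (cln2 rad14) to test compounds and scored growth inhibition relative to vehicle-treated controls.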
# [10] = NCI Yeast Anticancer Drug Screen. Data for the bub3 strain (AID 167); conditions: S. cerevisiae bub3 mutant strain, active compounds read high
# In short: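 Mutant yeast screening strain plus compound; vehicle-treated cultures serve as the 0% inhibition reference.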
# [11] = NCI Yeast Anticancer Drug Screen. Data for the wt2 strain (AID 169); conditions: S. cerevisiae wt2 strain growth inhibition, active compounds read high
# In short: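 Steps: yeast strain treated with compound; growth recorded; inhibition calculated relative to cultures given vehicle alone.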
# [12] = NCI Yeast Anticancer Drug Screen. Data for the mlh1 strain (AID 171);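 note: 0% = growth of vehicle-treated control cultures of the same strain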; conditions: S. cerevisiae mlh1 strain growth inhibition, active compounds read high
# In short: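 Yeast screen: mutant strain plus compound, growth scored against vehicle control wells.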
# [13] = NCI Yeast Anticancer Drug Screen. Data for the sgs1 strain (AID 173);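 note: 0% = growth of vehicle-only control cultures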; conditions: S. cerevisiae sgs1 mutant, active compounds read high
# In short: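 Inhibition of yeast growth served as the measure. The mutant strain was treated with each compound, and growth was normalised to cultures receiving vehicle alone.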
# [14] = NCI Yeast Anticancer Drug Screen. Data for the mlh1 rad18 strain (AID 175); conditions: S. cerevisiae mlh1 rad18 strain growth inhibition, active compounds read high
# In short: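 Compound-treated yeast growth, normalised to vehicle controls. Strain bears defined DNA repair mutations.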
# [15] = at 5.0 µM (retest, dose inferred, filed as 0.5)
# [16] = at 50.0 µM (retest, dose inferred, filed as 5.0)
smiles,measurement,setting,value
C/C=C/[P+](c1ccccc1)(c1ccccc1)c1ccccc1,growth inhibition,[1]; at 1.2 µM,49%
same,growth inhibition,[1]; at 3.7 µM,62%
same,growth inhibition,[1]; at 11.0 µM,70% (active)
same,growth inhibition,[1]; at 33.0 µM,83% (active)
same,growth inhibition,[1]; at 100.0 µM,92% (active)
same,growth inhibition,[2]; at 1.2 µM,31%
same,growth inhibition,[2]; at 3.7 µM,42%
same,growth inhibition,[2]; at 11.0 µM,54%
same,growth inhibition,[2]; at 33.0 µM,61%
same,growth inhibition,[2]; at 100.0 µM,86% (active)
same,growth inhibition,[3]; at 1.2 µM,13%
same,growth inhibition,[3]; at 3.7 µM,2%
same,growth inhibition,[3]; at 11.0 µM,-4%
same,growth inhibition,[3]; at 33.0 µM,0%
same,growth inhibition,[3]; at 100.0 µM,16%
same,growth inhibition,[4]; at 1.2 µM,50%
same,growth inhibition,[4]; at 3.7 µM,67%
same,growth inhibition,[4]; [15],48%
same,growth inhibition,[4]; at 11.0 µM,72% (active)
same,growth inhibition,[4]; at 33.0 µM,86% (active)
same,growth inhibition,[4]; [16],78% (active)
same,growth inhibition,[4]; at 50.0 µM,81.2% (active)
same,growth inhibition,[4]; at 100.0 µM,95% (active)
same,growth inhibition,[5]; at 1.2 µM,21%
same,growth inhibition,[5]; at 3.7 µM,44%
same,growth inhibition,[5]; [15],33%
same,growth inhibition,[5]; at 11.0 µM,54%
same,growth inhibition,[5]; at 33.0 µM,64%
same,growth inhibition,[5]; [16],63%
same,growth inhibition,[5]; at 50.0 µM,83.3% (active)
same,growth inhibition,[5]; at 100.0 µM,91% (active)
same,growth inhibition,[6]; at 1.2 µM,30%
same,growth inhibition,[6]; at 3.7 µM,27%
same,growth inhibition,[6]; at 11.0 µM,28%
same,growth inhibition,[6]; at 33.0 µM,63%
same,growth inhibition,[6]; at 100.0 µM,97% (active)
same,growth inhibition,[7]; [15],20%
same,growth inhibition,[7]; [16],73% (active)
same,growth inhibition,[7]; at 50.0 µM,78.3% (active)
same,growth inhibition,[8]; at 1.2 µM,16%
same,growth inhibition,[8]; at 3.7 µM,13%
same,growth inhibition,[8]; at 11.0 µM,29%
same,growth inhibition,[8]; at 33.0 µM,30%
same,growth inhibition,[8]; at 100.0 µM,78% (active)
same,growth inhibition,[9]; [15],9%
same,growth inhibition,[9]; [16],16%
same,growth inhibition,[9]; at 50.0 µM,52.6%
same,growth inhibition,[10]; at 1.2 µM,15%
same,growth inhibition,[10]; at 3.7 µM,29%
same,growth inhibition,[10]; [15],25%
same,growth inhibition,[10]; at 11.0 µM,49%
same,growth inhibition,[10]; at 33.0 µM,67%
same,growth inhibition,[10]; [16],86% (active)
same,growth inhibition,[10]; at 50.0 µM,78.6% (active)
same,growth inhibition,[10]; at 100.0 µM,90% (active)
same,growth inhibition,[11]; at 1.2 µM,-1%
same,growth inhibition,[11]; at 3.7 µM,12%
same,growth inhibition,[11]; at 11.0 µM,18%
same,growth inhibition,[11]; at 33.0 µM,47%
same,growth inhibition,[11]; at 100.0 µM,87% (active)
same,growth inhibition,[12]; at 1.2 µM,30%
same,growth inhibition,[12]; at 3.7 µM,43%
same,growth inhibition,[12]; at 11.0 µM,63%
same,growth inhibition,[12]; at 33.0 µM,68%
same,growth inhibition,[12]; at 100.0 µM,92% (active)
same,growth inhibition,[13]; at 1.2 µM,19%
same,growth inhibition,[13]; at 3.7 µM,31%
same,growth inhibition,[13]; at 11.0 µM,55%
same,growth inhibition,[13]; at 33.0 µM,61%
same,growth inhibition,[13]; at 100.0 µM,89% (active)
same,growth inhibition,[14]; [15],33%
same,growth inhibition,[14]; [16],63%
same,growth inhibition,[14]; at 50.0 µM,87.8% (active)
